These results are taken from PubChem BioAssay (EPA / NIEHS).

Molecules are shown by their SMILES. Active and inactive are the calls of the source. How the source made its calls: active means hit-call score of the fitted dose curve at least 0.9, where 1 is the maximum; inactive means score below 0.9.

Read-out in assay [1]: Human Leukocyte Antigen - DR isotype (HLADR), HLA-DRA (gene 3122)
Nature of the assay: BSK_CASM3C_HLADR: BioMAP Diversity Plus: CASM3C Assay for Human Leukocyte Antigen - DR isotype (HLADR) Biomarker Activity (AID 2283043).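 Further: cell-surface HLA-DR protein level quantified by ELISA.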 The settings on record: primary human coronary artery smooth muscle cells; actives raise or lower the signal.

Read-out in assay [2]: Macrophage colony-stimulating factor (MCSF), CSF1 (gene 1435)
Nature of the assay: BSK_CASM3C_MCSF: BioMAP Diversity Plus: CASM3C Assay for Macrophage colony-stimulating factor (MCSF) Biomarker Activity (AID 2283044).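 Further: M-CSF protein amount quantified by ELISA after 24 h exposure.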 Particulars: primary human coronary artery smooth muscle cells; actives raise or lower the signal.

Read-out in assay [3]: Low-density lipoprotein receptor (LDLR), LDLR (gene 3949)
Nature of the assay: BSK_CASM3C_LDLR: BioMAP Diversity Plus: CASM3C Assay for Low-density lipoprotein receptor (LDLR) Biomarker Activity (AID 2283045).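 Further: LDLR protein level on the cell surface quantified by ELISA.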 The settings on record: primary human coronary artery smooth muscle cells; actives raise or lower the signal.

Read-out in assay [4]: Monocyte Chemoattractant Protein-1 (MCP1), CCL2 (gene 6347)
Nature of the assay: BSK_CASM3C_MCP1: BioMAP Diversity Plus: CASM3C Assay for Monocyte Chemoattractant Protein-1 (MCP1) Biomarker Activity (AID 2283046).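 Further: MCP-1 level quantified by ELISA 24 h after dosing.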 The settings on record: primary human coronary artery smooth muscle cells; actives raise or lower the signal.

The nature of assay [5]: BSK_CASM3C_Proliferation: Cell Proliferation Assessment in the BioMAP Diversity Plus: CASM3C Assay (AID 2283047).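 Further: sulforhodamine B total protein stain as relative cell number at 560 nm; sub-confluent cells exposed 48 h before staining; fitted both ways against DMSO so gain or loss of cell number.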 The settings on record: primary human coronary artery smooth muscle cells.
Read-out in assay [6]: Monokine induced gamma interferon (MIG), CXCL9 (gene 4283)
Description: BSK_CASM3C_MIG: BioMAP Diversity Plus: CASM3C Assay for Monokine induced gamma interferon (MIG) Biomarker Activity (AID 2283048).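 Further: MIG protein level measured by ELISA.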 The settings on record: primary human coronary artery smooth muscle cells; actives raise or lower the signal.

Read-out in assay [7]: serum amyloid A (SAA), SAA1 (gene 6288)
Nature of the assay: BSK_CASM3C_SAA: BioMAP Diversity Plus: CASM3C Assay for serum amyloid A (SAA) Biomarker Activity (AID 2283049).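 Further: SAA protein level quantified by ELISA.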 The settings on record: primary human coronary artery smooth muscle cells; actives raise or lower the signal.

Assay [8] is described as follows: BSK_CASM3C_SRB: Viability Assessment in the BioMAP Diversity Plus: CASM3C Assay (AID 2283050).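 Further: cells exposed to compound for 24 h.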 The settings on record: primary human coronary artery smooth muscle cells.
Read-out in assay [9]: Thrombomodulin, THBD (gene 7056)
Nature of the assay: BSK_CASM3C_Thrombomodulin: BioMAP Diversity Plus: CASM3C Assay for Thrombomodulin Biomarker Activity (AID 2283051).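 Further: thrombomodulin protein level measured by ELISA 24 h after dosing.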 Particulars: primary human coronary artery smooth muscle cells; actives raise or lower the signal.

Read-out in assay [10]: Tissue Factor, F3 (gene 2152)
Nature of the assay: BSK_CASM3C_TissueFactor: BioMAP Diversity Plus: CASM3C Assay for Tissue Factor Biomarker Activity (AID 2283052).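 Further: cell surface tissue factor protein level read by ELISA.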 Particulars: primary human coronary artery smooth muscle cells; actives raise or lower the signal.

Read-out in assay [11]: Interferon-gamma inducible Protein 10 (IP10), CXCL10 (gene 3627)
Nature of the assay: BSK_hDFCGF_IP10: BioMAP Diversity Plus: hDFCGF Assay for Interferon-gamma inducible Protein 10 (IP10) Biomarker Activity (AID 2283053). Particulars: primary human foreskin fibroblasts; actives raise or lower the signal. An outline of the steps: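 ELISA read-out of IP-10 (CXCL10) from primary human skin fibroblasts, 24 h after compound addition. Gain or loss of signal versus DMSO baseline, bidirectional curve fitting.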

Read-out in assay [12]: Urokinase-type plasminogen activator receptor (uPAR), PLAUR (gene 5329)
Nature of the assay: BSK_CASM3C_uPAR: BioMAP Diversity Plus: CASM3C Assay for Urokinase-type plasminogen activator receptor (uPAR) Biomarker Activity (AID 2283054).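 Further: cell-surface uPAR protein level quantified by ELISA.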 The settings on record: primary human coronary artery smooth muscle cells; actives raise or lower the signal.

Read-out in assay [13]: Vascular cell adhesion molecule 1 (VCAM1), VCAM1 (gene 7412)
Nature of the assay: BSK_CASM3C_VCAM1: BioMAP Diversity Plus: CASM3C Assay for Vascular cell adhesion molecule 1 (VCAM1) Biomarker Activity (AID 2283055).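 Further: VCAM-1 protein level quantified by ELISA on the cells.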 The settings on record: primary human coronary artery smooth muscle cells; actives raise or lower the signal.

Read-out in assay [14]: Collagen III, COL3A1 (gene 1281)
Nature of the assay: BSK_hDFCGF_CollagenIII: BioMAP Diversity Plus: hDFCGF Assay for Collagen III Biomarker Activity (AID 2283056). Particulars: primary human foreskin fibroblasts; actives raise or lower the signal. An outline of the steps:
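hDFCGF primary human dermal fibroblasts; 24 h chemical exposure; collagen III by ELISA; bidirectional curve fit vs DMSO baseline (gain or loss of signal).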

Read-out in assay [15]: Epidermal growth factor receptor (EGFR), EGFR (gene 1956)
Nature of the assay: BSK_hDFCGF_EGFR: BioMAP Diversity Plus: hDFCGF Assay for Epidermal growth factor receptor (EGFR) Biomarker Activity (AID 2283057). The settings on record: primary human foreskin fibroblasts; actives raise or lower the signal. Put shortly: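 ELISA readout of EGFR on human dermal fibroblasts (primary foreskin cells), 24 h post-dosing; bidirectional curve fit vs DMSO baseline, gain or loss of signal scored.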

Read-out in assay [16]: Interleukin-8 (IL8), CXCL8 (gene 3576)
Description: BSK_hDFCGF_IL8: BioMAP Diversity Plus: hDFCGF Assay for Interleukin-8 (IL8) Biomarker Activity (AID 2283058). Particulars: primary human foreskin fibroblasts; actives raise or lower the signal. Put shortly:
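ELISA read-out of IL-8 from primary human foreskin fibroblast cultures taken 24 h after dosing; values are bidirectional fits relative to DMSO vehicle.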

Assay [17] in a line: BSK_hDFCGF_Proliferation: Cell Proliferation Assessment in the BioMAP Diversity Plus: hDFCGF Assay (AID 2283059).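 Further: curves fitted for both rise and fall of signal versus DMSO baseline.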 The settings on record: primary human foreskin fibroblasts. Put shortly:
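Sub-confluent human foreskin fibroblast cultures receive test chemical […]. Relative cell number is quantified by sulforhodamine B staining (0.1%, after 10% TCA fixation) at 560 nm, with bidirectional fitting referenced to DMSO.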

Read-out in assay [18]: Macrophage colony-stimulating factor (MCSF), CSF1 (gene 1435)
Nature of the assay: BSK_hDFCGF_MCSF: BioMAP Diversity Plus: hDFCGF Assay for Macrophage colony-stimulating factor (MCSF) Biomarker Activity (AID 2283060). Particulars: primary human foreskin fibroblasts; actives raise or lower the signal. An outline of the steps: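 ELISA read-out of M-CSF in human dermal foreskin fibroblast cultures, 24 h after chemical dosing; gain or loss of signal fitted bidirectionally relative to DMSO baseline.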

A short description of assay [19]: BSK_hDFCGF_SRB: Viability Assessment in the BioMAP Diversity Plus: hDFCGF Assay (AID 2283061).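 Further: cells exposed to compound for 24 h before the read.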 The settings on record: primary human foreskin fibroblasts. An outline of the steps:
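Primary human foreskin fibroblasts; 24 h post-dose; fixed 10% TCA, stained 0.1% SRB, A560 read; total protein as overt cytotoxicity measure; curves fit bidirectionally vs DMSO control.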

Read-out in assay [20]: TIMP metallopeptidase inhibitor 1 (TIMP1), TIMP1 (gene 7076)
Nature of the assay: BSK_hDFCGF_TIMP1: BioMAP Diversity Plus: hDFCGF Assay for TIMP metallopeptidase inhibitor 1 (TIMP1) Biomarker Activity (AID 2283062). Particulars: primary human foreskin fibroblasts; actives raise or lower the signal. An outline of the steps:
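ELISA readout of TIMP-1 from human dermal foreskin fibroblast cultures 24 h post-dosing. Curves were fitted in both directions against DMSO baseline, with SRB total-protein staining in parallel cultures as a cytotoxicity check.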

On to `COc1cccc([C@H](O)C2CCN(CCc3ccc(F)cc3)CC2)c1OC`, for which the result in assay [1], in [2], in [3], in [4], in assay [5] and in assay [6] was inactive. The result in assay [7], in assay [8], in [9], in assay [10], in assay [11] and in assay [12] was inactive. The outcome in [13], in assay [14], in [15], in assay [16], in assay [17] and in assay [18] was inactive. Moreover, the result in [19] and in assay [20] was inactive.

Broadly, the AC50 is the concentration giving half of the maximal activity seen. As to `Cc1cc2c(cc1C(F)(F)F)N(C(=O)Nc1ccc(Oc3cccnc3C)nc1)CC2`, the AC50 in assay [1] is 16.6 µM (active); in assay [2], 30.6 µM (active); in [3], 3.81 µM (active); in assay [4], 28.3 µM (active); in assay [5] it was 13.8 µM (active); in [8], 26.3 µM (active). Moreover, the AC50 in [9] was 5.04 µM (active); in assay [11], 18.4 µM (active); in [12], 25 µM (active); in [13] it was 31.1 µM (active); in assay [17] it was 1.94 µM (active); in [19] it was 27.6 µM (active). Besides, the result in assay [6], in assay [7], in [10], in [14], in assay [15] and in assay [16] was inactive. Besides, the outcome in [18] and in assay [20] was inactive.

As to `CC(C)(C)c1cc(/C=C2\SC(N)=NC2=O)cc(C(C)(C)C)c1O`, the AC50 is 20 µM (active) in [1]; 33.3 µM (active) in assay [2]; 29.1 µM (active) in assay [3]; 31.1 µM (active) in assay [4]; 29.1 µM (active) in assay [5]; 32 µM (active) in assay [6]. The AC50 in assay [7] is 31.6 µM (active); in [8], 30.7 µM (active); in [9], 0.507 µM (active); in assay [11], 25.7 µM (active); in assay [12], 31.9 µM (active); in [13], 31.1 µM (active). Also, the concentration at half-maximal activity (AC50) is 6.83 µM (active) in assay [14]; 20 µM (active) in [16]; 7.49 µM (active) in assay [17]; 20 µM (active) in assay [18]; 20 µM (active) in assay [19]; 31 µM (active) in assay [20]. Besides, the outcome in assay [10] and in assay [15] was inactive.

For the molecule `O=C(O)c1ccccc1-n1cc(C(=O)O)c(=O)c2cc(Nc3c(F)cc(F)cc3Cl)c(Cl)cc21`, the outcome in assay [1], in [2], in assay [3], in assay [4], in assay [5] and in [6] was inactive. The outcome in assay [7], in assay [8], in [9], in assay [10], in assay [11] and in [12] was inactive. Further, the outcome in [13], in assay [14], in [15], in [16], in assay [17] and in assay [18] was inactive. Besides, the outcome in assay [19] and in [20] was inactive.

With `CC1=CC(=O)/C(=C(/C)O)C(=O)O1`, the outcome in assay [1], in [2], in assay [3], in assay [4], in assay [5] and in assay [6] was inactive. In addition, the outcome in [7], in assay [8], in assay [9], in [10], in assay [11] and in assay [12] was inactive. The result in assay [13], in assay [14], in [15], in assay [16], in assay [17] and in assay [18] was inactive. Further, the outcome in assay [19] and in assay [20] was inactive.

For `C[C@]12CC[C@@H]3c4ccc(O)cc4CC[C@H]3[C@@H]1CC[C@H]2O`, the outcome in [1], in assay [2], in assay [3], in assay [4], in assay [6] and in assay [7] was inactive. Also, the result in assay [8], in [9], in assay [10], in assay [11], in assay [12] and in [15] was inactive. Also, the outcome in assay [16], in [17], in [18], in [19] and in [20] was inactive. In addition, the AC50 in assay [5] was 13.2 µM (active); in assay [13], 16 µM (active); in [14], 12 µM (active).

Consider `CCCCCCCCOC(=O)c1cc(O)c(O)c(O)c1`, for which the half-maximal activity concentration (AC50) in assay [1] is 31.9 µM (active); in [2] it was 20 µM (active); in assay [3], 29.2 µM (active); in [4], 27.8 µM (active); in [5], 16.1 µM (active); in [6] it was 31 µM (active). For the same molecule, the AC50 was 20 µM (active) in assay [7]; 31.3 µM (active) in assay [8]; 0.282 µM (active) in assay [9]; 12.7 µM (active) in assay [11]; 34.2 µM (active) in [12]; 28.2 µM (active) in assay [13]. In addition, the AC50 in assay [14] was 14 µM (active); in assay [16] it was 33.2 µM (active); in [17], 4.32 µM (active); in [18], 27.8 µM (active); in [19] it was 18.5 µM (active); in assay [20], 37.8 µM (active). Moreover, the result in assay [10] and in assay [15] was inactive.

Regarding `O=C(O)c1ccccc1C(=O)OCc1ccccc1`, the result in assay [1], in assay [2], in assay [3], in [4], in assay [5] and in assay [6] was inactive. For the same molecule, the outcome in [7], in [8], in assay [9], in [10], in assay [11] and in assay [12] was inactive. Moreover, the result in [13], in [14], in assay [15], in assay [16], in assay [17] and in [18] was inactive. Moreover, the result in [19] and in [20] was inactive.

Turning to `CCN(CC)C(=O)c1cc(S(=O)(=O)Cc2ccccc2)c(N2CCC(c3ccccc3)CC2)cc1N(CC)CCN(C)C`, the AC50 in assay [1] was 5.38 µM (active); in assay [3], 0.138 µM (active); in [5] it was 7.05 µM (active); in [8], 27.1 µM (active); in assay [10], 29.8 µM (active); in assay [12] it was 20.4 µM (active). The AC50 in [14] was 4.27 µM (active); in [17], 5.9 µM (active); in assay [18] it was 18.7 µM (active). For the same molecule, the outcome in assay [2], in assay [4], in [6], in assay [7], in [9] and in assay [11] was inactive. Also, the outcome in assay [13], in assay [15], in [16], in assay [19] and in assay [20] was inactive.
